Assay results published in PubChem BioAssay (NCATS).
Values joined by “and” are separate entries in the source; they are usually repeats but may differ in a detail not shown here. Equal values may be shown once. Records with an inconclusive call do not appear. Active and inactive are the calls of the source. Unless noted, the call rests on the fitted dose curve; in most records, active means well fitted curve in the direction sought with a large enough effect; inconclusive means small, poorly fitted or top-dose-only effect, or another doubt; inactive means no such curve, though single readings can be large; an effect the other way counts as inactive or inconclusive.

Legend:
[1] = molecular target: Thyroid hormone receptor beta (Homo sapiens) (UniProt P10828); assay: qHTS assay for small molecule agonists of thyroid hormone receptor beta signaling (AID 588545; calls by dose curve)
Thyroid hormone receptor beta (Homo sapiens), sequence (P10828 whole entry, looked up): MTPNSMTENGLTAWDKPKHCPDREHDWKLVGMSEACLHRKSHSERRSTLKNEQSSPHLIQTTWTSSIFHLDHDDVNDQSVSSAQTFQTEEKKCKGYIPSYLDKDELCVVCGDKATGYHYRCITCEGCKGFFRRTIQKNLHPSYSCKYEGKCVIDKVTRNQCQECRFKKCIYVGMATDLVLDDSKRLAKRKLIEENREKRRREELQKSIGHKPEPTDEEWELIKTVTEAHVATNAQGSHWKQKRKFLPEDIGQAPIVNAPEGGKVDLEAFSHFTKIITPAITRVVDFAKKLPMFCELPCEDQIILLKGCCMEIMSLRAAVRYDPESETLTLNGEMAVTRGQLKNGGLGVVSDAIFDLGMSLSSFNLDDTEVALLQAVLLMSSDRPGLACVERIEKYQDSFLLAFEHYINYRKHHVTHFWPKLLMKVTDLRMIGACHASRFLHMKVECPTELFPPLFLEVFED
In short: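 HEK 293 TR-UAS-bla; agonist mode; 18 hrs, 37 C; CCF4, ex 405/em 460 and 530 nm; norm. T3 10 nM = 100%, DMSO = 0%; Hill fit → EC50, efficacy.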

[2] = qHTS assay for small molecule antagonists of retinoid X receptor alpha signaling (AID 588546; active means well fitted inhibition curve with a large enough effect in the signal ratio, with a control signal flat, not every such curve was filed as active; the % refers to the signal ratio;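 further: cells stimulated with 9-cis-retinoic acid as agonist; on the % scale 0 is the no-effect control and ±100 the full control effect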); settings: HEK293T RXRa-UAS-bla, beta-lactamase ratio, antagonist mode; measured here: W530 green channel, cytotoxicity proxy
In short: (§1)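 Beta-lactamase reporter inhibition, read as CCF4 fluorescence ratio (ex 405, em 460/530 nm) after 2 h at RT. HEK293T UAS-bla cells, 2500/well, were stimulated with 9-cis-RA at 500 or 100 nM final alongside test compound for 18 h at 37 C.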

[3] = molecular target: Retinoic acid receptor RXR-alpha (Homo sapiens) (UniProt P19793); assay: as above; settings: HEK293T RXRa-UAS-bla, beta-lactamase ratio, antagonist mode
Retinoic acid receptor RXR-alpha (Homo sapiens), sequence (P19793 whole entry, looked up): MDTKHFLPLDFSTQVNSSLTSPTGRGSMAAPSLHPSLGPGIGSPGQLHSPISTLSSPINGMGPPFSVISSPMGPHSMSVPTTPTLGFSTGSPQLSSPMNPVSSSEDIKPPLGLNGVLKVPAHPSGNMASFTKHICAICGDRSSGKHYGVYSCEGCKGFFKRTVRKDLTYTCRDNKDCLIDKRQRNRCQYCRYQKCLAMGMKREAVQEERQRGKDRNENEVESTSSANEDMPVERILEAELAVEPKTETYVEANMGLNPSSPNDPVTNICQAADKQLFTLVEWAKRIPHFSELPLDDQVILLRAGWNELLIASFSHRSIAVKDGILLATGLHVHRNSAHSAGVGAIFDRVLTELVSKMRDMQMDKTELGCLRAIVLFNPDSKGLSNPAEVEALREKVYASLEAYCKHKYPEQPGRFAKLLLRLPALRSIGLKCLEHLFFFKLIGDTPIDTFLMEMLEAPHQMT
In short: as §1

[4] = molecular target: Thyroid hormone receptor beta (Homo sapiens) (UniProt P10828); assay: qHTS assay for small molecule antagonists of thyroid hormone receptor beta signaling (AID 588547; active means well fitted inhibition curve with a large enough effect in the signal ratio, with a control signal flat, not every such curve was filed as active; the % refers to the signal ratio;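 further: cells stimulated with 0.4 nM T3 agonist during compound exposure; series mostly up to about 77 µM; on the % scale 0 is the no-effect control and ±100 the full control effect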); settings: TR-UAS-bla HEK293, beta-lactamase ratio, antagonist mode, 18 h
In short: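 TR-UAS-bla GripTite HEK293 cells in 2% charcoal/dextran FBS medium were preincubated 4 h at 37 C, given compound (0.59 nM to 92 uM) plus 0.4 nM T3 (final) for 18 h, then CCF4 for 2 h at RT; Hill fit gave IC50.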

[5] = molecular target: Voltage-gated inwardly rectifying potassium channel KCNH2 (Homo sapiens) (UniProt Q12809); assay: qHTS Assay for Small Molecule Inhibitors of the Human hERG Channel Activity (AID 588834);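 further: top concentration of the series differs between compounds; on the % scale 0 is the no-effect control and ±100 the full control effect; lower thallium flux fluorescence means stronger hERG block; nearly all actives have a fitted effect of over 50% in size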
Voltage-gated inwardly rectifying potassium channel KCNH2 (Homo sapiens), sequence (Q12809 whole entry, looked up): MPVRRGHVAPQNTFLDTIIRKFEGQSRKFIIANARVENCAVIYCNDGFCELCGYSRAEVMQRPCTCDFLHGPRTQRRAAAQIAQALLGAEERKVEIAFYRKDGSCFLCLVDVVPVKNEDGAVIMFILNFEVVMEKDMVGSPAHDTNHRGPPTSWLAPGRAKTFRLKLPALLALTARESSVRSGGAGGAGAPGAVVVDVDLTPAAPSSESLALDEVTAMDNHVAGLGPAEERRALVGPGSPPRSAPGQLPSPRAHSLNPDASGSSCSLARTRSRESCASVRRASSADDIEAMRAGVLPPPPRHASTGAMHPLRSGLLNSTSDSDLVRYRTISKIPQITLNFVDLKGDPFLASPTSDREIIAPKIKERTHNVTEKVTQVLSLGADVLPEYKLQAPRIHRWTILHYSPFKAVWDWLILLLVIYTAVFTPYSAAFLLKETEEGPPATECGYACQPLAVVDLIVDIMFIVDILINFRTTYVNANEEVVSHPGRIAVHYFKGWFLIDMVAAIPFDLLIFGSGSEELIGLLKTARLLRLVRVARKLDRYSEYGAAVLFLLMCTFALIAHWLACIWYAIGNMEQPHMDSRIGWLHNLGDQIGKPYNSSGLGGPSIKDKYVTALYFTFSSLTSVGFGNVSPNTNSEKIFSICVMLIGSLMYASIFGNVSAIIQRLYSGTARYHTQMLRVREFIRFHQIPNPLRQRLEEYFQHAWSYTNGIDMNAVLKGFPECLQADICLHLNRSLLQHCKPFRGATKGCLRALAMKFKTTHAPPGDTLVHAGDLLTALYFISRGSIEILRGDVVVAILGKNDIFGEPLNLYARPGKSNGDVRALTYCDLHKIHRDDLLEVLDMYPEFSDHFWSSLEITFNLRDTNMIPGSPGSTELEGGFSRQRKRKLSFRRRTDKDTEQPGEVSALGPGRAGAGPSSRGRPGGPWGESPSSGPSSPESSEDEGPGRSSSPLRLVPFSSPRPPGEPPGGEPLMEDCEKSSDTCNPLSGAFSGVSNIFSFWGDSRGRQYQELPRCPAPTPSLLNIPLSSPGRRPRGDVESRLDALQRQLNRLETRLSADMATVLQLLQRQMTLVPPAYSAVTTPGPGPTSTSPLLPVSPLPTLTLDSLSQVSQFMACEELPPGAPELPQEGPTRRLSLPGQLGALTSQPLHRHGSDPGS
In short: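 Step 1: BacMam hERG transduction of U2OS, 4 hrs RT. Step 2: overnight 37 °C, plate 2000 cells/well, 4 hr. Step 3: FluxOR load, compound 10 min, stimulate, read fluorescence.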

[6] = qHTS assay for small molecule agonists of the antioxidant response element (ARE) signaling pathway (AID 651741; active means well fitted activation curve with a large enough effect in the signal ratio; the % refers to the signal ratio; further: % of control where 0% means no effect)
In short: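 Reporter: beta-lactamase under ARE, stably in HepG2. Exposure: 16 h, 37 C, compounds delivered in DMSO by pin tool after 5 h cell preincubation. Readout: FRET substrate fluorescence after 2 h at RT.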

[7] = qHTS assay for small molecule activators of the p53 signaling pathway (AID 651743; active means well fitted activation curve with a large enough effect in the signal ratio, not every such curve was filed as active; the % refers to the signal ratio; further: series mostly up to about 92 µM; % of control where 0% means no effect); settings: HCT-116 p53RE-bla, beta-lactamase FRET ratio, 16 h; activation: stronger effect = higher value
In short: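 Agonist-mode quantitative HTS in HCT-116 cells carrying a p53-response-element beta-lactamase reporter; 16 h compound treatment at 37 C, then FRET substrate loading for 2 h at room temperature and fluorescence read.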

[8] = qHTS assay for small molecule activators of the nuclear factor-kappa B (NF-kB) signaling pathway (AID 651749; active means well fitted activation curve with a large enough effect in the signal ratio; the % refers to the signal ratio; further: series mostly up to about 77 µM; % of control where 0% means no effect); settings: NF-kB-bla ME-180 cells, beta-lactamase FRET ratio, 16 h; stronger effect = higher value
In short: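 Human ME-180 cervical cells with an NF-kB-bla construct; compounds added via 23 nL pin transfer, DMSO as vehicle; incubation 16 hr. Reporter activity measured by FRET disruption.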

[9] = qHTS assay for small molecule disruptors of the mitochondrial membrane potential - 1 hr assay (AID 651754; calls by dose curve; further: on the % scale 0 is the no-effect control and ±100 the full control effect; nearly all actives have a fitted effect of over 35% in size)
In short: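 Mitochondrial potential in living HepG2 cells after 1 hr compound treatment at 37C was read with Mito-MPS dye added for a further 30 min. Red aggregate and green monomer fluorescence were measured; loss of potential leaves dye as cytoplasmic monomers.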

[10] = qHTS assay for small molecule disruptors of the mitochondrial membrane potential - 5 hr assay (AID 651755; calls by dose curve; further: on the % scale 0 is the no-effect control and ±100 the full control effect; nearly all actives have a fitted effect of over 40% in size)
In short: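 Seed HepG2 overnight, add compound, incubate 5 hr at 37C and 5% CO2, stain 30 min with Mito-MPS, then measure monomer (490/535 nm) and aggregate (540/590 nm) fluorescence.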

[11] = molecular target: Tumor necrosis factor (Homo sapiens) (UniProt P01375); assay: qHTS assay to identify small molecules that stimulate Tumor Necrosis Factor-alpha (TNF-alpha) secretion (AID 651757; active means well fitted curve in the direction sought with a large enough effect in the signal ratio; the % refers to the signal ratio; further: 0% is about no effect)
Tumor necrosis factor (Homo sapiens), sequence (P01375 whole entry, looked up): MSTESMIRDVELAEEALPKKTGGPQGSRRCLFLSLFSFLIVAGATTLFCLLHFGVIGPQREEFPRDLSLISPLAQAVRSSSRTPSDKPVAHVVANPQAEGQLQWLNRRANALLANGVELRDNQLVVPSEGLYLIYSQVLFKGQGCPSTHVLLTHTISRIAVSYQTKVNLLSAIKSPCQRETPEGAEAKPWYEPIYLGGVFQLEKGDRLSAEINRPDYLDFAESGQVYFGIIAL
In short: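 Secreted TNF-alpha quantified by TR-FRET sandwich of two labeled anti-TNF-alpha antibodies, incubated 3 hr at room temperature. Preceded by 17 hr, 37 C compound treatment of THP-1 cells at 3000 cells/well.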

[12] = qHTS assay for environmental chemicals that activate the Aryl hydrocarbon Receptor (AhR) signaling pathway (AID 651777); settings: 1A2-DRE human hepatoma cells, luciferase, 24 h; activation: stronger effect = higher value; further: % of control where 0% means no effect; nearly all actives have a fitted effect of over 15% in size
In short: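 Reporter gene assay: hepatoma cells with DRE/CYP1A2-luciferase, 24 hr compound incubation at 37 C, 5% CO2, luminescence after One-Glo (30 min, RT).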

[13] = molecular target: Peroxisome proliferator-activated receptor alpha (Homo sapiens) (UniProt Q07869); assay: qHTS assay for small molecule agonists of the peroxisome proliferator-activated receptor alpha (PPARalpha) signaling pathway (AID 651778); settings: PathHunter PPARalpha complementation, chemiluminescence, 6 h; max response: stronger effect = higher value; further: % of control where 0% means no effect
Peroxisome proliferator-activated receptor alpha (Homo sapiens), sequence (Q07869 whole entry, looked up): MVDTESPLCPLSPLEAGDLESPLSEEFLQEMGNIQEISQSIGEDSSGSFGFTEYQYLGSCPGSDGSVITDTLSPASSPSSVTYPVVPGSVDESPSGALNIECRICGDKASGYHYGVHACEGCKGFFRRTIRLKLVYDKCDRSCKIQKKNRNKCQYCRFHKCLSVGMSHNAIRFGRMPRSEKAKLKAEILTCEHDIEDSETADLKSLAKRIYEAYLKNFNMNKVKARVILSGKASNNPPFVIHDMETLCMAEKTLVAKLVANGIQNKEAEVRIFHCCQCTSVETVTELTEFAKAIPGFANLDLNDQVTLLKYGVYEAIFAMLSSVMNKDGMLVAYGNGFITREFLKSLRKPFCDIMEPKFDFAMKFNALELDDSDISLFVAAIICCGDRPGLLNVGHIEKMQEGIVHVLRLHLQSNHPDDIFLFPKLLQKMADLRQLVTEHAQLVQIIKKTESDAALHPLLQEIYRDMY
In short: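 Cells plated at 2,000/well and held overnight at 37 C, 5% CO2, then compound added by pin tool for 6 hr; after PathHunter detection reagent and 60 min at room temperature, chemiluminescence from enzyme complementation was read.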

[14] = molecular target: Nuclear receptor ROR-gamma (Homo sapiens) (UniProt P51449); assay: qHTS assay for small molecule antagonists of the retinoid-related orphan receptor gamma (ROR-gamma) signaling pathway (AID 651802);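 further: CHO cells with doxycycline-induced ROR-gamma expression; luciferase reporter luminescence driven by ROR response element; series mostly up to about 92 µM; on the % scale 0 is the no-effect control and ±100 the full control effect; nearly all actives have a fitted effect of over 60% in size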
Nuclear receptor ROR-gamma (Homo sapiens), sequence (P51449 whole entry, looked up): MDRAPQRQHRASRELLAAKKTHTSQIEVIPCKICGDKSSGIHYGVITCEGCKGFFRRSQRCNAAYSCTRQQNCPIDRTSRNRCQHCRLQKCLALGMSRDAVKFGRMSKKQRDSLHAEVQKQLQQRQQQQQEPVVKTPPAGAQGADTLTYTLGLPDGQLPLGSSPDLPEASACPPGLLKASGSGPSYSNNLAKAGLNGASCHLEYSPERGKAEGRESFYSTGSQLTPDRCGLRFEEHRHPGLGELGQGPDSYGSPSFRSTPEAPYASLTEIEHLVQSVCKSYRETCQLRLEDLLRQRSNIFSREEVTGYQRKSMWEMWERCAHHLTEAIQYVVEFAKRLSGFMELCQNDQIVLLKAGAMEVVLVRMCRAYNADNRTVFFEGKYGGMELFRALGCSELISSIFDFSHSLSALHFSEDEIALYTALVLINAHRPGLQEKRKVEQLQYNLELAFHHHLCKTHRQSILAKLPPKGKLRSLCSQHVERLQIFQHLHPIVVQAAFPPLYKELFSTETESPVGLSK
In short: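 Luminescence (One-Glo, 30 min RT) measured 16 h after compound addition and doxycycline induction at 37C. Reporter: RORE-luciferase under TET-inducible ROR-gamma in CHO cells.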

[15] = qHTS assay for small molecule agonists of the antioxidant response element (ARE) signaling pathway measured by Nrf2-dependant transcriptional activity (AID 720636; active means well fitted curve in the direction sought with a large enough effect in the repeat runs; an effect the other way counts as inactive or inconclusive;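 further: HepG2 cells with an ARE-driven luciferase reporter; % of control where 0% means no effect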)
In short: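 Nrf2-dependent transcription is measured in ARE-luc HepG2 cells: compound is applied for 16 hr at 37 C after a 6 hr attachment period, and luciferase activity is quantified by luminescence using ONE-Glo.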

[16] = qHTS assay for small molecule antagonists of the retinoid-related orphan receptor gamma (ROR-gamma) signaling pathway - cell viability counter screen (AID 720652; active means well fitted curve in the direction sought with a large enough effect in the repeat runs; an effect the other way counts as inactive or inconclusive;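 further: CHO reporter cells with doxycycline-induced ROR-gamma expression; series mostly up to about 92 µM; compound exposure lasted 16 hr before ATP read; on the % scale 0 is the no-effect control and ±100 the full control effect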)
In short: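 Cytotoxicity counter screen: intracellular ATP (CellTiter-Glo luminescence) measured in the doxycycline-induced CHO RORE-luciferase reporter line after 16 hr compound exposure at 37 C, 5% CO2.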

[17] = qHTS assay for small molecule agonists of the antioxidant response element (ARE) signaling pathway measured by Nrf2-dependant transcriptional activity - cell viability counter screen (AID 720653; active means well fitted curve in the direction sought with a large enough effect in the repeat runs; an effect the other way counts as inactive or inconclusive; further: on the % scale 0 is the no-effect control and ±100 the full control effect); settings: ARE-bla HepG2 viability, CellTiter-Glo ATP luminescence, 16 h; max response: stronger effect = lower value
In short: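 ARE-bla HepG2 cells (2,000/well) rested 5 hrs at 37C/5% CO2, then exposed to compounds in DMSO for 16 hrs. Viability was read in the same wells as intracellular ATP by luminescence, 30 min at room temperature after reagent addition.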

[18] = qHTS assay for cell viability of HEK293 cells (AID 743288); settings: ATP luminescence (CellTiter-Glo), 18 h; max response: stronger effect = lower value; further: on the % scale 0 is the no-effect control and ±100 the full control effect; nearly all actives have a fitted effect of over 50% in size
In short: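 Viable-cell counts were inferred from luciferase-based ATP content in HEK293 cells seeded at 2,000/well, pre-incubated ≥5 h, then dosed with DMSO-solubilised compounds for 18 h at 37 C.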

[19] = qHTS assay for cell viability of the p53RE-bla HCT-116 cell line (AID 743292); further: on the % scale 0 is the no-effect control and ±100 the full control effect; nearly all actives have a fitted effect of over 55% in size
In short: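 ATP-based luminescence, 16 h compound exposure at 37 C, p53RE-bla HCT-116 cells at 4,000/well.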

[20] = NCATS anti-infectives library activity on HEK293 viability as a counter-qHTS vs the C. elegans viability qHTS (AID 1745854); further: on the % scale 0 is the no-effect control and ±100 the full control effect
In short: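 Cytotoxicity counter-screen to a worm viability qHTS: CellTiter-Glo luminescence read 10 min after reagent addition. Compounds (final up to 41.7 uM, a 1:5 dilution series) incubated 24 hr at 37C with 1,500 HEK293 cells per well; digitonin control.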

[21] = molecular target: Nuclear receptor subfamily 1 group I member 2 (Rattus norvegicus) (UniProt Q9R1A7); assay: qHTS assay for small molecule activators of the rat pregnane X receptor (rPXR) signaling pathway (AID 651751; call rule not given here; further: 0% is about no effect); settings: rPXR reporter cells, luciferase (One-Glo), 24 h
Nuclear receptor subfamily 1 group I member 2 (Rattus norvegicus), sequence (Q9R1A7 whole entry, looked up): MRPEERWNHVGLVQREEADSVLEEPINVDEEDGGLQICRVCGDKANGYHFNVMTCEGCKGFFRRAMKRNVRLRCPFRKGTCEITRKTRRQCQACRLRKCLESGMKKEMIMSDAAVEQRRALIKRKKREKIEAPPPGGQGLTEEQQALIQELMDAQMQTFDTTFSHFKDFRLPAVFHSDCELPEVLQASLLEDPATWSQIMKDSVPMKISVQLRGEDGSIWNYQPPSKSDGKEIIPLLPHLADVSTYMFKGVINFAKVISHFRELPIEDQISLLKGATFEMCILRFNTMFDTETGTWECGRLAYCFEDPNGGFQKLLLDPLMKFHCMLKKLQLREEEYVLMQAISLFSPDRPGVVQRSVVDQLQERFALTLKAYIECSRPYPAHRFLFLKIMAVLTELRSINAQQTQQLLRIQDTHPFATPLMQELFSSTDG

[22] = qHTS assay for small molecule activators of the human pregnane X receptor (PXR) signaling pathway (AID 720659; call rule not given here; further: 0% is about no effect)

CC12CCC(CC1=O)C2(C)C (configuration not stated)
-5.66% and -6.43%: max response [2]
inactive: outcome [1] | max response [3] 4.29% and -7.42% | activity change % (negative = inhibition) [4] 8% and 6.78% | Potency [5] | Potency [6] | activation [7] -2.06% and 2.14% | activation [8] -0.0521% and -0.265% | Potency [9] | Potency [10] | outcome [11] | activation [12] -0.66% and 0.506% | max response [13] -4.19% and 0.373% | Potency [14] | Potency [15] | Potency [16] | max response [17] -1.85% and 2.1% | max response [18] -2.81% and -7.37% | Potency [19] | Potency [20] | max response [21] 4.6% and -1.11% | outcome [22]
